Experimental findings from PubChem BioAssay are described below.

Records with an inconclusive call do not appear. The source made the active and inactive calls.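 Rule for the calls, unless noted: active = GFP response, as percent of the DMSO control, above the screen-wide mean plus 3 SD, about 139; inconclusive = no response measured because the compound's own fluorescence interfered; inactive = the rest.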

Test [1] can be described thus: yeast TOR pathway RPL19A-GFP modulators, primary screen, cell-based, S. cerevisiae, multiplex flow cytometry (AID 1862; in the data active = percent of DMSO control GFP below about 86%;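 note: lower values mimic rapamycin by blocking the RPL19A rise seen in DMSO cells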). The note with it: S. cerevisiae RPL19A-GFP strain, flow cytometry fluorescence, 3 h; at 10 µM; stronger effect = lower value. (In general: In flow cytometry, cells or beads pass a laser one at a time.)
A short description of test [2]: modulators of MEP2-GFP levels in yeast, primary screen, S. cerevisiae, multiplex flow cytometry (AID 1867).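 Note: median GFP channel fluorescence of barcode-gated MEP2-GFP cells measured by flow cytometry.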 To be noted: S. cerevisiae MEP2-GFP strain, 3 h, at 10 µM, stronger effect = higher value, 100% means same as DMSO wells.
Test [3] in a line: modulators of CIT2-GFP expression in yeast, primary screen, S. cerevisiae, GFP fusion, multiplex flow cytometry (AID 1870;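 active = percent response above a set limit, the screen-wide mean plus 3 SD, cut at about 130% in these data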;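 note: barcoded CIT2-GFP strain pooled with four other GFP strains with rapamycin as positive control; median GFP fluorescence per well over plate mean of DMSO wells so 100% = DMSO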). The note with it: 3 h, at 10 µM, stronger effect = higher value.
The nature of test [4]: modulators of LAP4-GFP expression in yeast, primary screen, S. cerevisiae, multiplex flow cytometry (AID 1873;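 active = GFP signal, as percent of the solvent control, above the screen mean plus 3 SD, about 149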). To be noted: 3 h, at 10 µM, stronger effect = higher value.
The nature of test [5]: modulators of AGP1-GFP expression in yeast TOR pathway, primary screen, cell-based, multiplex flow cytometry, S. cerevisiae (AID 1887;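 active = GFP signal above the screen-wide mean plus 3 SD, that is over about 124.5% of the solvent control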;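 note: AGP1-GFP fusion strain of S. cerevisiae within a five-strain barcoded multiplex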). To be noted: 3 h, at 10 µM, stronger effect = higher value.
Test [6] in a line: inhibitors of CD8+ T cell-vesicle binding, pilot screen, LFA-1/ICAM-1 modulator project, MLPCN validation set, flow cytometry (AID 2523;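 active = response below a set limit, under 55% cells CD8-positive and vesicle-bound, and CD8 cells' 90th-percentile brightness under 279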;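 for vesicle binding response: mean PE anti-B7-1 fluorescence of CD8+ cells relative to row control; 100% = QL9-loaded vesicles with DMSO vehicle in the same plate row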). The note with it: 2C mouse CD8+ T cells, at 7 µM, stronger effect = lower value; double positive events: measured here: CD8+/vesicle+ event percentage.
The target of test [7] is Integrin beta-1 (Homo sapiens) + Integrin alpha-4 (Homo sapiens) (UniProt P13612+P05556). Nature of the test: inhibition of HUTS-21 binding to VLA-4, pilot screen, VLA-4 allosteric modulator project, U937 cells, HUTS-21 mAb, flow cytometry, validation set (AID 2674;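 active = inhibition above 50%, about 3 SD of the validation set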;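 note: antibody binding induced by the VLA-4 ligand LDV present at three times its Kd; 0% = LDV ligand with antibody and no compound and 100% = antibody without LDV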). The note with it: HUTS-21 LIBS mAb binding, at 6.7 µM, stronger effect = higher value, binding induced by LDV ligand.

Test [8] in a line: superoxide lowering in aged yeast cells, pilot screen, validation compound set (AID 2706;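 active = superoxide response below 65% of plate, a cut near 3 SD across the whole screen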;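 note: yeast exposed to compound for one week at 30 degrees C before staining; 100% = mean of all compound wells on the same plate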). The note with it: S. cerevisiae aging, superoxide DHE fluorescence; at 10 µM; stronger effect = lower value.
In test [9] the target is Beta-adrenergic receptor kinase 1 (Homo sapiens) (UniProt P25098). Nature of the test: GRK2 binders displacing RNA aptamer, biochemical, validation, human GRK2, bead flow cytometry (AID 488806;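 active = aptamer binding inhibition above 30%, about 3 SD of noise from non-fluorescent compounds; inactive = inhibition at or below 30%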). The note with it: bead-bound GRK2, FAM-aptamer displacement, at 10 µM, stronger effect = higher value.
Test [10] addresses Beta-2 adrenergic receptor (Homo sapiens) (UniProt P07550). The experiment in a line: beta2AR agonists driving receptor internalization, pilot screen, cell-based, FAP fluorogen, flow cytometry, validation set (AID 504459;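 active = percent response above 42, roughly 3 SD of non-fluorescent test compounds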;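 note: agonist-driven loss of surface beta2AR via internalization measured by FAP dye flow cytometry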). The note with it: Am2.2-beta2AR cells, FAP surface receptor flow cytometry; at 10 µM; stronger effect = higher value.
The target in test [11] is AP-2 complex subunit beta (Homo sapiens) (UniProt P63010). The experiment in a line: inhibitors of arrestin peptide binding to AP2, pilot screen, biochemical, validation set, GST-AP2 beads, flow cytometry (AID 504541;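 active = inhibition above 54%, about 3 SD of non-fluorescent compounds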;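 note: AP2 carries R879A mutation and is captured from E. coli lysate; bead-bound FITC arrestin peptide fluorescence measuring arrestin peptide binding to AP2; 0% = DMSO wells and 100% = excess unlabeled arrestin peptide control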). The note with it: FITC arrestin peptide, at 10 µM, stronger effect = higher value, AP2 beta2 appendage fragment, R879A mutant.
A short description of test [12]: yeast V-ATPase proton transport modulators, S. cerevisiae, pHLuorin, HTS validation (AID 504600; in the data active = response above about 15%;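 note: plate controls were DMSO for no effect and reference compound for full effect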). To be noted: S. cerevisiae pHLuorin cytosolic pH, at 10 µM, stronger effect = higher value.
Test [13] deals with anti-desmoglein-3 scFv antibody binding to human DSG3. Nature of the test: inhibitors of anti-DSG3 scFv binding to DSG3, pilot screen, biochemical, validation compound set, bead-based, flow cytometry (AID 588368;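 active = binding below the plate cutoff, the plate median minus 3 SD, with a reading above zero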;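 note: signal is the median channel fluorescence of bead-bound GFP antibody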). To be noted: Protein G beads, DSG3-Fc, scFv-GFP binding, at 10 µM, stronger effect = lower value.
Test [14] in a line: inhibitors of fungal efflux pumps CDR1, CDR2, MDR1, pilot screen, validation compound set, multiplex, phenotypic (AID 588506;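 active = efflux inhibition above 0.42, the validation set average plus 4 SD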;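 note: Nile Red retained in cells so higher fluorescence means more efflux inhibition; 0 = negative control wells and 1 = enniatin B 25 µM full block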). To be noted: S. cerevisiae pump-expressing triplex, Nile Red efflux flow cytometry; at 10 µM; stronger effect = higher value; the pumps come from Candida albicans.
The target of test [15] is ATP-binding cassette sub-family B member 6 (Homo sapiens) (UniProt Q9NP58). The experiment in a line: ABCB6 transporter inhibitors, pilot screen, K562-ABCB6 cells, flow cytometry, validation set (AID 588550;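 active = inhibition above the screen-wide mean plus 3 SD, about 51%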;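 note: 0% = DMSO wells and 100% = benzethonium chloride 70 µM positive control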). To be noted: K562-ABCB6 porphyrin accumulation, 1 h, at 10 µM, stronger effect = higher value.
Test [16] can be described thus: promoters of myeloid differentiation in arrested cells, primary screen, cell-based, GFP/MAC1 double positive, flow cytometry, validation set (AID 588685;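 active = differentiation response of at least 50%, scaled between solvent and reference control, from cells with both markers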;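 note: compound exposure lasts four days before antibody staining and flow analysis; 0% = DMSO wells and 100% = 5 µM fulvestrant positive control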). To be noted: ER-HoxA9 marrow cells, stronger effect = higher value, normalized: vehicle 0, fulvestrant 100.

By inhibition is commonly meant the change of the read-out against control, counted positive when it falls.

Chain of Beta-2 adrenergic receptor (Homo sapiens) (P07550 whole entry, looked up): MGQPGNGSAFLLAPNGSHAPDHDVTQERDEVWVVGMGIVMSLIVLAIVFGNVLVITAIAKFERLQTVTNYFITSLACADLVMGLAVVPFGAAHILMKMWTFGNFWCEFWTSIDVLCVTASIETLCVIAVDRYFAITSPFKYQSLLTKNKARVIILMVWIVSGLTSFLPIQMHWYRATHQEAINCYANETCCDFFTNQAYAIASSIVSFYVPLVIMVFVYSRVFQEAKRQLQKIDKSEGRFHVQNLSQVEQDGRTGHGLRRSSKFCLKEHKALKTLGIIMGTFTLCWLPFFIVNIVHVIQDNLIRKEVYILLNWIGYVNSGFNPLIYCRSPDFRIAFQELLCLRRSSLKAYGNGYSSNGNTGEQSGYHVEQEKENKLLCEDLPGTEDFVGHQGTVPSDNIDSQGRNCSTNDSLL
Chain of AP-2 complex subunit beta (Homo sapiens) (P63010 whole entry, looked up, the tested form may be a part, one chain of several): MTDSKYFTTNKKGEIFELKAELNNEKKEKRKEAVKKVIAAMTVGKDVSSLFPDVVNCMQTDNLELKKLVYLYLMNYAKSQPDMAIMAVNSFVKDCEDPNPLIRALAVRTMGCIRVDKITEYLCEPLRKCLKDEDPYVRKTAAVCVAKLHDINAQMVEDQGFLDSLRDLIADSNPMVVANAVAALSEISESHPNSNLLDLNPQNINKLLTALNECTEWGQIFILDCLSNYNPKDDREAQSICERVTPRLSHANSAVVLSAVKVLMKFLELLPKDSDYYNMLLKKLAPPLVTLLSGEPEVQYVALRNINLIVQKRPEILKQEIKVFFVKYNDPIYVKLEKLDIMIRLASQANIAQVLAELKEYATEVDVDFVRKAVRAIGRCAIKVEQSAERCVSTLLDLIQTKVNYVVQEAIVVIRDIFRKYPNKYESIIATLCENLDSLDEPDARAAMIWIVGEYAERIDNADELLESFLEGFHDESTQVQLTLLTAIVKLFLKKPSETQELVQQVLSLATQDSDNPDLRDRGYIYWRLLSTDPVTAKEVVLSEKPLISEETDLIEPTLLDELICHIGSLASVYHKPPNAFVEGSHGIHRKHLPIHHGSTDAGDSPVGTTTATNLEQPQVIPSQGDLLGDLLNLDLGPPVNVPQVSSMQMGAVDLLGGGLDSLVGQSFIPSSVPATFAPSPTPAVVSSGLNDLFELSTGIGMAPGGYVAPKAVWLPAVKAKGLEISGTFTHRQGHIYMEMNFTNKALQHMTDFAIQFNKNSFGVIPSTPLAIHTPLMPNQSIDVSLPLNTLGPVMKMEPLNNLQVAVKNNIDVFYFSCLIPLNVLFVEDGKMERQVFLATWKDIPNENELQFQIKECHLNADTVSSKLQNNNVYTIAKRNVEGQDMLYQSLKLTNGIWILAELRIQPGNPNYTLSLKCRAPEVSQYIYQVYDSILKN
Chain of Integrin beta-1 (Homo sapiens) + Integrin alpha-4 (Homo sapiens) (P05556 whole entry, looked up): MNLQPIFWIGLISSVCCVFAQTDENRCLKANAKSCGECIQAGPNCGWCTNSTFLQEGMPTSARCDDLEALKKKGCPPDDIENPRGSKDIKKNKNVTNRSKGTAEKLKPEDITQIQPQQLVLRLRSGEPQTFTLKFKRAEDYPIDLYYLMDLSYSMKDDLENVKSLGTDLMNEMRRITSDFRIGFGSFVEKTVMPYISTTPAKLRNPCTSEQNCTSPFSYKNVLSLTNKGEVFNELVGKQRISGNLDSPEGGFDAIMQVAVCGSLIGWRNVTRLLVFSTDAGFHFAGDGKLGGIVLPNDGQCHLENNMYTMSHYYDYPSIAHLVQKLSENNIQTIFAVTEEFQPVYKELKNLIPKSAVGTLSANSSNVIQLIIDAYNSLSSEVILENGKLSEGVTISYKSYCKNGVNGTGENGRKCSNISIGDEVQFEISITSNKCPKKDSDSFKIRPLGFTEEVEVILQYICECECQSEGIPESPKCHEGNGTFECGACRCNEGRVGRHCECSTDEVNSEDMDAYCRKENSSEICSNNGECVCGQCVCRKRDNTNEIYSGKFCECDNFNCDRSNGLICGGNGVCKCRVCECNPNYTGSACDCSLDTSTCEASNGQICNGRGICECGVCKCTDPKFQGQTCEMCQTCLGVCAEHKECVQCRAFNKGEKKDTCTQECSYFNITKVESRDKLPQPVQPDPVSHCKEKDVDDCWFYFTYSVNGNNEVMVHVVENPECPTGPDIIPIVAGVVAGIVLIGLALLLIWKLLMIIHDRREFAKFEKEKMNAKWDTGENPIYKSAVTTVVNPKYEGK
Chain of Integrin beta-1 (Homo sapiens) + Integrin alpha-4 (Homo sapiens) (P13612 whole entry, looked up): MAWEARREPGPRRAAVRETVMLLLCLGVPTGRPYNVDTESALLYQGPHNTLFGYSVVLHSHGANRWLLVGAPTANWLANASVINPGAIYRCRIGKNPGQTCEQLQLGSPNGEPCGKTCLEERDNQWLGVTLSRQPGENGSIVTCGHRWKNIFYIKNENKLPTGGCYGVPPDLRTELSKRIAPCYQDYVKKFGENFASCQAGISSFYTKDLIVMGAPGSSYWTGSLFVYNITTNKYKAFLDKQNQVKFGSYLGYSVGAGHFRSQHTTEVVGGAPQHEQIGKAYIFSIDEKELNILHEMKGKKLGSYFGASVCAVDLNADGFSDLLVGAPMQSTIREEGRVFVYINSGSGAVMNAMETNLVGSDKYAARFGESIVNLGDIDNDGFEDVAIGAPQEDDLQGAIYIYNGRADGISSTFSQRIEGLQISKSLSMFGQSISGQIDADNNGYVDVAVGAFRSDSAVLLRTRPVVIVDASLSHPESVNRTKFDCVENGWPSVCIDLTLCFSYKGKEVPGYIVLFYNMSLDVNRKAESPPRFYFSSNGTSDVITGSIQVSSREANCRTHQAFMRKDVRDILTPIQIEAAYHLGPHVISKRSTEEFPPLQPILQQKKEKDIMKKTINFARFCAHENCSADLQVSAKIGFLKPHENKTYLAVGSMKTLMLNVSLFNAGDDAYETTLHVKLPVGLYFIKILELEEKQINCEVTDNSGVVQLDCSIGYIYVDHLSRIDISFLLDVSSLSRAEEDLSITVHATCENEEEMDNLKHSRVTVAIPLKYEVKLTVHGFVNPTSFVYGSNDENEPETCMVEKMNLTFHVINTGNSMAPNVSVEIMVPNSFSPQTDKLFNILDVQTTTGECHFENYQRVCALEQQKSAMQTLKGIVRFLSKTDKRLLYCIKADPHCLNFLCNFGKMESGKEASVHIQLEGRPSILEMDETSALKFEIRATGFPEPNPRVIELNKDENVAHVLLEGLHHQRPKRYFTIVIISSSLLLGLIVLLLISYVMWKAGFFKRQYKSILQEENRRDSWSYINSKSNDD
Chain of Beta-adrenergic receptor kinase 1 (Homo sapiens) (P25098 whole entry, looked up): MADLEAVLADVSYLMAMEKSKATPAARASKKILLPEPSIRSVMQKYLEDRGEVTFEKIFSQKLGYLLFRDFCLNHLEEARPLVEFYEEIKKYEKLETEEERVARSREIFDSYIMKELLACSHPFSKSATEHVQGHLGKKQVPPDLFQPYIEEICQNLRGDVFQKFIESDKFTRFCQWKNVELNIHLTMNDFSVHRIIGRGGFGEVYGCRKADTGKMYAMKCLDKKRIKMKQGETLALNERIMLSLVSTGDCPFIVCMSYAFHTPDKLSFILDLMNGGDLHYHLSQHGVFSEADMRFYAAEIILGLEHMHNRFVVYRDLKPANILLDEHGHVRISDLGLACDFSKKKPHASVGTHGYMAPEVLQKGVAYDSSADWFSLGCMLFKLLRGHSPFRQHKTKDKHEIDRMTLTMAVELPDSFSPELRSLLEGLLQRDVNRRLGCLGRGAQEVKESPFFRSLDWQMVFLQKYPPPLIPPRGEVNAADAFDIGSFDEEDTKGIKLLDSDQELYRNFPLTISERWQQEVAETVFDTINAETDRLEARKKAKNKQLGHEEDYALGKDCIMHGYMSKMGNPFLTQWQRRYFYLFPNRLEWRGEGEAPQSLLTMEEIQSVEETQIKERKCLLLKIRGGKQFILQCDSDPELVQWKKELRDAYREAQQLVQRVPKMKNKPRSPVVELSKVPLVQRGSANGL
Chain of ATP-binding cassette sub-family B member 6 (Homo sapiens) (Q9NP58 whole entry, looked up): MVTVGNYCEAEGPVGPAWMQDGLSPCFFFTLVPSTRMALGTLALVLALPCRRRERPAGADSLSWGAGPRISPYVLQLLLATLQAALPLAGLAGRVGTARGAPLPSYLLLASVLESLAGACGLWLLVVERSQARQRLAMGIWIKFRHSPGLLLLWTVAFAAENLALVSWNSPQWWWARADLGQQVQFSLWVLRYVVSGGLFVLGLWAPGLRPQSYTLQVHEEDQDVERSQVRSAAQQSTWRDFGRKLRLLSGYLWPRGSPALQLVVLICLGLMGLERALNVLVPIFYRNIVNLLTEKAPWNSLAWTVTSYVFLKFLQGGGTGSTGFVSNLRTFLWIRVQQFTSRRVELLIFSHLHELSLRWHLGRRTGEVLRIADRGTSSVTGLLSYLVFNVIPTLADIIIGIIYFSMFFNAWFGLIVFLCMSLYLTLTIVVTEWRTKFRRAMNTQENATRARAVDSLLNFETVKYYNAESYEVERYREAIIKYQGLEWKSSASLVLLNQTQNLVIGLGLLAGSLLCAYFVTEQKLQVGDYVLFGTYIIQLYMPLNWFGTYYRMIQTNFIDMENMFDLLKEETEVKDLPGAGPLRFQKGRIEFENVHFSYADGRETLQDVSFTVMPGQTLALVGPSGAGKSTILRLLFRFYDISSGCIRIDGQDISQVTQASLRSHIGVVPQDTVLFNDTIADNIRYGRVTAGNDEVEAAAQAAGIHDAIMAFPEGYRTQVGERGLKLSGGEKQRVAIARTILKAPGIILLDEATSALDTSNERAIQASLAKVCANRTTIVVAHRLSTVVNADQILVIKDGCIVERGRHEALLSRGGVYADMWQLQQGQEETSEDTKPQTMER

On to `COc1ccc(OCc2cccc(C(=O)NN)c2)cc1`, for which the percent of DMSO control GFP in [1] was 94.8% (inactive). Further, the results for the GFP response vs DMSO in [2] and in [4] were 97.4% (inactive) and 98.2% (inactive), respectively. Besides, the percent response of DMSO control in test [3] is 105% (inactive). The GFP response, % of DMSO in [5] was 86.3% (inactive). In [6], the double positive events is 59.7%. The vesicle binding response in test [6] is 167% (inactive). Besides, the inhibition is -8.62% (inactive) in test [7], -3.59% (inactive) in test [11] and 3% (inactive) in test [15]. In addition, the superoxide response (% of plate) in [8] was 98.7% (inactive). Further, the aptamer binding inhibition in test [9] is 8% (inactive). In addition, the response in test [10] was 11.1% (inactive); in [12] it was -1.43% (inactive). In addition, in test [13], the binding (% of control) was 103% (inactive). Also, the efflux inhibition (fraction of control) in test [14] is -0.28 (inactive). Further, in test [16], the differentiation response was -13.6% (inactive).

As to `O=C(NCCC(c1ccccc1)c1ccco1)c1cccs1` (stereo not given), in test [1], the percent of DMSO control GFP was 97.6% (inactive). The GFP response vs DMSO in test [2] was 105% (inactive); in [4], 127% (inactive). For the same compound, the percent response of DMSO control in test [3] was 91% (inactive). The GFP response, % of DMSO in test [5] is 96.5% (inactive). In addition, the double positive events in test [6] came out at 57.6%. In addition, the vesicle binding response in test [6] was 230% (inactive). In addition, the inhibition is -5.89% (inactive) in [7], -6.88% (inactive) in [11] and 11% (inactive) in test [15]. The superoxide response (% of plate) in test [8] was 105% (inactive). In addition, in test [9], the aptamer binding inhibition is 0% (inactive). Besides, the results for the response in [10] and in [12] were -13.3% (inactive) and 2.49% (inactive), respectively. Besides, the binding (% of control) in test [13] was 99.7% (inactive). Besides, the efflux inhibition (fraction of control) in test [14] is -0.21 (inactive). Also, the differentiation response in [16] was -5.6% (inactive).

Regarding `COc1ccc(N2C(=O)[C@@H]3[C@H](C2=O)[C@H]2c4ccccc4C=CN2[C@@H]3C(C)=O)cc1`, in [1], the percent of DMSO control GFP is 101% (inactive). In addition, the figures for the GFP response vs DMSO in [2] and in test [4] were 104% (inactive) and 112% (inactive), respectively. In addition, the percent response of DMSO control in test [3] is 96.5% (inactive). In test [5], the GFP response, % of DMSO was 96.8% (inactive). Also, in [6], the double positive events worked out at 64.6%. For the same compound, the vesicle binding response in test [6] is 176% (inactive). Further, the results for the inhibition in test [7], in test [11] and in [15] were -27.9% (inactive), -12.3% (inactive) and -6% (inactive), respectively. Further, in [8], the superoxide response (% of plate) is 98.7% (inactive). For the same compound, the aptamer binding inhibition in test [9] is 2% (inactive). Also, the response in test [10] is -19.3% (inactive); in test [12], -3.65% (inactive). For the same compound, in test [13], the binding (% of control) is 107% (inactive). In addition, the efflux inhibition (fraction of control) in test [14] is -0.26 (inactive). The differentiation response in test [16] is -3.11% (inactive).

Take `CC(C)CCC1(CCNC(C)c2cccs2)CCOC(C)(C)C1` (stereo not given): in test [1], the percent of DMSO control GFP is 102% (inactive). Also, the GFP response vs DMSO in test [2] is 108% (inactive); in [4], 93.3% (inactive). Besides, in test [3], the percent response of DMSO control is 97.8% (inactive). In addition, the GFP response, % of DMSO in test [5] is 101% (inactive). Besides, in [6], the double positive events came out at 58.8%. The vesicle binding response in test [6] was 1220% (inactive). In addition, the inhibition in test [7] is -6.68% (inactive); in test [11], 1.09% (inactive); in test [15], 2% (inactive). In test [8], the superoxide response (% of plate) is 96.5% (inactive). Also, the aptamer binding inhibition in test [9] was 0% (inactive). Further, the response in test [10] was 8.29% (inactive); in test [12] it was -1.06% (inactive). Besides, the binding (% of control) in [13] is 98.5% (inactive). In test [14], the efflux inhibition (fraction of control) is -0.17 (inactive). The differentiation response in test [16] was 1.22% (inactive).

With `Cc1cccc(OCC(=O)Nc2ccc(C(=O)NCC(C)C)cc2)c1`, the percent of DMSO control GFP in [1] is 102% (inactive). Also, the GFP response vs DMSO in test [2] was 102% (inactive); in [4], 110% (inactive). Besides, the percent response of DMSO control in [3] was 98.3% (inactive). In addition, the GFP response, % of DMSO in test [5] is 115% (inactive). Moreover, the double positive events in test [6] is 62.1%. Moreover, the vesicle binding response in test [6] was 156% (inactive). The inhibition in test [7] is 16.8% (inactive); in [11], -3.7% (inactive); in [15], 3% (inactive). Also, in test [8], the superoxide response (% of plate) was 97.4% (inactive). In test [9], the aptamer binding inhibition was 3% (inactive). The response in [10] was -25% (inactive); in test [12], 0.58% (inactive). In addition, the binding (% of control) in test [13] is 99.3% (inactive). Also, the efflux inhibition (fraction of control) in [14] was -0.09 (inactive). The differentiation response in [16] was 32.5% (inactive).
